Shown are actives, neighbours in structure and some others; about 3.2% of the full set was active somewhere.
APOBEC3G inh: APOBEC3G DNA deaminase inhibitors, primary screen, biochemical, fluorescence, single-stranded DNA substrate, uHTS; DNA dC->dU-editing enzyme APOBEC-3G (Homo sapiens), Q9HC16; recombinant A3G, ssDNA deamination FAM/TAMRA fluorescence; inhibition, % at 20 µM; actives 0.28% (n = 330,000);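 active means inhibition of at least 40% at 20 µM, with no more than 30% in the related APOBEC3A deaminase screen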;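 further: plate controls were DMSO wells with A3G for no effect and wells lacking A3G enzyme for full effect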
Target sequence (Q9HC16 whole entry, looked up): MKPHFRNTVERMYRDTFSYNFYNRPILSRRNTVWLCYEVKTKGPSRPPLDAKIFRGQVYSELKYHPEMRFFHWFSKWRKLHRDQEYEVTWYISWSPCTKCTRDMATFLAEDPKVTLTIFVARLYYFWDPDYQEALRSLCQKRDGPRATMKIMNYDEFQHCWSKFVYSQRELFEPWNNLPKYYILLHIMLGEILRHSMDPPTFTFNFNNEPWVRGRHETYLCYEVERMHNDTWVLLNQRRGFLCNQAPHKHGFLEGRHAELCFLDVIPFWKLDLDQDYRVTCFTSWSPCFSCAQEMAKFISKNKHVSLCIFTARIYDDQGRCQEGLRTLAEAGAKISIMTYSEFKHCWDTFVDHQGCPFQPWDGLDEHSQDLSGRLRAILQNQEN
A3A deaminase: APOBEC3A ssDNA deaminase inhibitors, primary screen, selectivity assay for APOBEC3G inhibitor project, biochemical, FAM/TAMRA oligo cleavage fluorescence; DNA dC->dU-editing enzyme APOBEC-3A (Homo sapiens), P31941; recombinant A3A, FAM/TAMRA ssDNA deamination fluorescence; inhibition, % at 20 µM; actives 0.41% (n = 330,000);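 active means at least 40% inhibition at 20 µM here, with at most 30% in a related deaminase screen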;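 further: plate controls were A3A with DMSO for no effect and wells lacking A3A enzyme for full effect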
AHR act: AHR activators, primary screen, cell-based, luminescence, luciferase reporter, human; activation, % at 5 µM; AID 2796, 2010; actives 2.5% (n = 320,000); AHR-responsive luciferase reporter cells; in the data active means activation above about 47%;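 further: 0% = vehicle wells and 100% = reference agonist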
NTR1 ag: agonists of human NTR1, primary screen, imaging, U2OS cells, beta-arrestin-GFP, high content; NTR1-U2OS beta-arrestin-GFP spot imaging, agonist mode; Neurotensin receptor type 1 (Homo sapiens), P30989; actives 0.17% (n = 330,000); AID 493036, 2011; activation, % at 20 µM;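 active means activation at or above 40% of the spot to cytoplasm intensity ratio, with at least 20 cells analyzed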;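 further: 0% = DMSO without peptide and 100% = 100 nM NTR1 peptide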
A3A conf: APOBEC3A deaminase inhibitors, retest, confirmation, selectivity assay for APOBEC3G inhibitor project, biochemical, single concentration, fluorescence readout. shares compounds with A3A deaminase. recombinant A3A, ssDNA deaminase UDG fluorescence assay. inhibition, % at 20 µM. actives 63% (n = 1,400). AID 493151, 2011;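 active means inhibition reaching a set limit, 80% of the first screen's cutoff, at 20 µM in any replicate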;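 further: plate controls were DMSO wells with A3A for no effect and wells lacking A3A enzyme for full effect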
UDG ctr A3A: E. coli UDG inhibitors, confirmation, counter-screen for APOBEC3A inhibitor project, biochemical, single concentration, fluorescence, FAM/TAMRA oligo; shares compounds with A3A deaminase; UDG counterscreen, FAM/TAMRA uracil oligo fluorescence; inhibition, % at 20 µM; 1,000 tested, under 10 active; AID 504714, 2011; call rule not given here
* marks the source's active call; other numbers are inactive results; nt = not tested or not shown.

SMILES	APOBEC3G inh	A3A deaminase	AHR act	NTR1 ag	A3A conf	UDG ctr A3A
O=C(CSc1ncn(-c2ccccc2)n1)Nc1ccc2c(c1)OCO2	12	46*	40	-1	11	nt
CC(=O)c1cc(CN2CCC(n3nccc3NC(=O)c3ccccc3)CC2)cs1	-7	-2	-1	0	nt	nt
CCn1c(SCC(=O)N2CCc3ccccc32)nnc1-c1ccncc1	20	49*	1	-2	27	nt
C=C(C)C(=O)Oc1ccc(N2C(=O)[C@@H]3C4C=CC(C4)[C@@H]3C2=O)cc1	-9	2	5	0	nt	nt
O=C(O)COc1ccccc1/C=N/NC(=O)CSc1nc2ccccc2n1Cc1ccc(Cl)cc1	-7	-6	4	2	nt	nt
C/C(=N\NC(=O)c1cccnc1)c1ccc(OC2OCCOC2Oc2ccc(/C(C)=N/NC(=O)c3cccnc3)cc2)cc1 (configuration not stated)	6	3	20	-1	nt	nt
COC(=O)c1ccc2ccn(CC(=O)NC(C)C)c2c1	13	74*	-1	0	70*	-2
CCOC(=O)Cc1nc2ccccc2n(CC#N)c1=O	-3	4	11	0	nt	nt
Cc1cccc(C(=O)N[C@H](C(=O)OCc2cc(=O)n3c(n2)sc2ccccc23)C(C)C)c1	19	43*	0	7	53*	3
CCN1CCN(S(=O)(=O)c2ccc(Cl)c(C(=O)N(C)C(c3ccccc3)c3ccccc3)c2)CC1	17	57*	3	1	64*	-2
Cc1nc2ccccc2c2oc(C(=O)NCCN3CCN(C)CC3)cc12	-15	3	0	1	nt	nt
CC(C)CC[n+]1ccccc1/C=C/c1ccc(N(C)C)cc1	-13	56*	7	-3	54*	-4
Brc1cc2c(cc1/C=N/Nc1nc3ccccc3s1)OCO2	-3	0	20	4	nt	nt
CCc1ccccc1NC(=O)c1cc2ncc(Br)cn2n1	-1	41*	2	0	8	-2
COc1ccccc1C(=O)NNC(=O)C12CC3CC(CC(C3)C1)C2	0	5	21	0	nt	nt
Cn1cccc1/C=N/NC(=O)c1cccnc1	-6	-4	6	0	nt	nt
O=P(c1ccccc1)(c1ccccc1)c1cc(S(=O)(=O)O)ccc1O	17	83*	nt	0	63*	-2
CCCCCCCC[n+]1c(C)n(-c2ccccc2)c2ccc(NC(C)=O)cc21	13	42*	6	4	70*	-3
CSc1ccc(C2Nc3cccc4cccc(c34)N2)cc1	-1	-7	31	1	nt	nt
O=C1NC[C@H](CC2CCCCC2)N(CCc2cccc(F)c2)C1=O	-5	-4	-1	3	nt	nt
COc1cccc(N2[C@@H](CC(=O)O)c3ccc(/C=C/C(=O)O)cc3S2(=O)=O)c1	26	94*	13	-2	79*	-4
CCCCN(C(=O)c1cc2ccccc2o1)c1c(N)n(CC(C)C)c(=O)[nH]c1=O	-5	-1	2	2	nt	nt
COc1ccc(NC(=O)CSc2nnc3ccc(-c4cccnc4)nn23)c(OC)c1	-8	1	5	0	nt	nt
CCC[n+]1c2ccccc2cc2ccccc21	12	47*	21	8	42*	-2
CN(C)S(=O)(=O)c1cccc(NC(=O)COC(=O)CNC(=O)c2cccc([N+](=O)[O-])c2)c1	0	6	0	1	nt	nt
